Measurements reported in PubChem BioAssay (EPA / NIEHS).
Inconclusive results are not listed. Active and inactive are the calls of the source. The calls were made as follows: active = hit-call score of the fitted dose curve at least 0.9, where 1 is the maximum; inconclusive = response in the unintended direction; inactive = score below 0.9.

Experiment: ATG_GAL4_TRANS: Attagene TRANS-FACTORIAL HepG2 Assay for GAL4 (Internal Marker) (AID 2282976)
Details: HepG2 Attagene TRANS GAL4 internal marker reporter
Description: ATG_TRANS is a cell-based, multiplexed-readout assay that uses HepG2, a human liver cell line, with measurements taken at 24 hours after chemical dosing in a 24-well plate.ATG_GAL4_TRANS is one of 30 assay component(s) measured or calculated from the ATG_TRANS assay. It is designed to make measurements of mRNA induction, a form of inducible reporter, as detected with fluorescence intensity signals by Reverse transcription polymerase chain reaction (RT-PCR) and Capillary electrophoresis technology.Data from the assay component ATG_GAL4_TRANS was analyzed into 1 assay endpoint. This assay endpoint, ATG_GAL4_TRANS, was analyzed in the positive analysis fitting direction relative to DMSO as the negative control and baseline of activity. Using a type of inducible reporter, measures of mRNA for gain-of-signal activity can be used to understand the background control at the transcription factor-level as they relate to the gene . Furthermore, this assay endpoint can be referred to as a secondary readout, because this assay has produced multiple assay endpoints where this one serves a background control function. To generalize the intended target to other relatable targets, this assay endpoint is annotated to the background measurement intended target family, where the subfamily is baseline control.
Human liver HepG2 cells are transiently transfected with multiple reporter transcription units (MRTUs) in 6-well plates using FuGene 6 reagent (Roche; 3 ml FuGene/1 mg DNA). The MRTU constructs are regulated by a cis-regulating element (promoter). […] A major difference between the CIS and TRANS system is that in CIS activities of endogenous TFs are measured, whereas the TRANS assay evaluates changes in activities of exogenous, chimeric NR-Gal4 proteins. […] At the end of 24 hour incubation, total RNA was isolated using TriZol reagent (Invitrogen). The isolated RNA is then reverse-transcribed using oligo(dT) primer and Mo-MLV reverse transcriptase (Invitrogen) with DNAse I (Ambion) treatment for 30 min. The one-tenth of the produced cDNA was amplified by PCR using Taq DNA polymerase (Invitrogen) and two reporter sequence-specific primers. The PCR products were fluorescently labeled by primer extension with 6-arboxyfluorescein (6-FAM) 5'-labeled reporter sequence-specific primer (2 min at 95 C, 20 s at 68 C and 10 min at 72 C) and these products were digested with 5U of HpaI (New England Biolabs) for 2h at 37 C. The fragments were purified using Qiaquick PCR columns (Qiagen), analyzed on an ABI 3130xL genetic analyzer (Applied Biosystems) with peak positions identified by using a set of X-rhodamine (ROX)-labeled MapMarker1000 molecular weight standards (BioVentures). The raw capillary electrophoresis data was processed using Attagraph software (Attagene).

Row | Compound | outcome
1 | COc1ccc(C(c2ccc(OC)cc2)C(Cl)(Cl)Cl)cc1 | inactive
2 | CC(C)Oc1cc(-n2nc(C(C)(C)C)oc2=O)c(Cl)cc1Cl | inactive
3 | CNC(=O)ON=CC(C)(C)SC | inactive
4 | C=CC1(C)OC(=O)N(c2cc(Cl)cc(Cl)c2)C1=O (stereo not drawn) | inactive
5 | COC(=O)N(OC)c1ccccc1COc1ccn(-c2ccc(Cl)cc2)n1 | inactive
6 | C=CCC1=C(C)C(OC(=O)C2C(C=C(C)C)C2(C)C)CC1=O (stereo not drawn) | inactive
7 | N#Cc1nn(-c2c(Cl)cc(C(F)(F)F)cc2Cl)c(N)c1S(=O)C(F)(F)F (stereo not drawn) | inactive
8 | CON(C)C(=O)Nc1ccc(Cl)c(Cl)c1 | inactive
9 | OC(c1ccc(Cl)cc1)(c1cncnc1)c1ccccc1Cl (stereo not drawn) | inactive
10 | CCCCOC(=O)c1ccccc1C(=O)OCCCC | inactive
11 | CO/C=C(/C(=O)OC)c1ccccc1Oc1cc(Oc2ccccc2C#N)ncn1 | inactive
12 | CCOP(=S)(OCC)SCn1c(=O)oc2cc(Cl)ccc21 | inactive
13 | CCCC1COC(Cn2cncn2)(c2ccc(Cl)cc2Cl)O1 (stereo not drawn) | inactive
14 | Cc1cc(Cl)ccc1OCC(=O)O | inactive
15 | CC(C)(C)c1ccc(CSc2cnn(C(C)(C)C)c(=O)c2Cl)cc1 | inactive
16 | COc1cnc(OC)n2nc(NS(=O)(=O)c3c(OCC(F)F)cccc3C(F)(F)F)nc12 | inactive
17 | CCCN(CCC)c1c([N+](=O)[O-])cc(S(N)(=O)=O)cc1[N+](=O)[O-] | inactive
18 | CCNc1nc(Cl)nc(NC(C)C)n1 | inactive
